Experimental data published in PubChem BioAssay (Tox21).
Records with an inconclusive call do not appear. The source made the active and inactive calls. Unless noted, calls follow the shape of the dose curve; as a rule, active = well fitted curve in the direction sought with a large enough effect in the repeat runs; inconclusive = weak or mixed curves; inactive = no such curve, though single readings can be large; an effect the other way counts as inactive or inconclusive.

Tests used:
[1] = qHTS RealTime-Glo MT Cell Viability Assay in HEK293 cells - 24 hour (AID 1224886); also: nearly all actives have a fitted effect of over 50% in size; also: potency is read from the fitted curve at half-maximal effect; as to activity change, negative = cytotoxicity: top concentration of the series differs between compounds
In short: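 Nonlytic real-time viability readout: viable cells convert prosubstrate to NanoLuc substrate, giving luminescence proportional to live cell number. HEK293, 600 cells/well, compound added after 5 h, continuous culture at 37 C.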

[2] = A CellTox Green Cytotoxicity Assay to monitor cytotoxicity in HEK293 cells - 16 hour (AID 1224888); also: nearly all actives have a fitted effect of over 35% in size
In short: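 HEK293 cells, 600/well, were preincubated 5 hours and then exposed to compounds at 37 C for up to 40 hours. A cell-impermeant cyanine dye staining dead-cell DNA was read by fluorescence at 0, 8, 16, 24, 32 and 40 h time points.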

[3] = qHTS RealTime-Glo MT Cell Viability Assay in HepG2 cells - 0 hour (AID 1224889); also: nearly all actives have a fitted effect of over 50% in size; also: potency is read from the fitted curve at half-maximal effect
In short: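 Luminescence read-out: viable HepG2 cells reduce a prosubstrate to a NanoLuc substrate, giving a signal proportional to live cell number. Reads taken at 0, 8, 16, 24, 32 and 40 h of compound exposure at 37 C.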

[4] = A CellTox Green Cytotoxicity Assay to monitor cytotoxicity in HepG2 cells - 8 hour (AID 1224890); also: nearly all actives have a fitted effect of over 45% in size
In short: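 HepG2 cells, 600/well, preincubated 5 h with CellTox Green dye, then exposed to Tox21 compounds in DMSO at 37 C for up to 40 h. Dead-cell DNA fluorescence read at the indicated time point.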

[5] = qHTS assay to identify small molecule antagonists of the estrogen receptor alpha (ER-alpha) signaling pathway using the BG1 cell line in the presence of 0.1 nM 17-beta-estradiol - cell viability counter screen (AID 1259241); also: nearly all actives have a fitted effect of over 40% in size
In short: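 In this screen, hormone-deprived VM7Luc4E2 cells were seeded at 4,000 per well, dosed with compound and 0.1 nM estradiol final, and incubated 22 hr at 37C and 5% CO2; fluorogenic live-cell protease signal reported viability.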

[6] = qHTS assay to identify small molecule antagonists of the androgen receptor (AR) signaling pathway using the MDA cell line in the presence of 0.5 nM R1881 - cell viability counter screen (AID 1259242); also: nearly all actives have a fitted effect of over 45% in size
In short: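 MDA-kb2 cells (MMTV-luciferase, AR/GR responsive) were treated with compounds plus 0.5 nM R1881 (final) for 16 hr at 37C, 0% CO2. Viability was then read in the same wells as live-cell protease fluorescence (CellTiter-Fluor, 30 min).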

[7] = target: Estrogen receptor (Homo sapiens) (UniProt P03372); assay: qHTS assay to identify small molecule antagonists of the estrogen receptor alpha (ER-alpha) signaling pathway using the BG1 cell line in the presence of 0.1 nM 17-beta-estradiol (AID 1259244); also: nearly all actives have a fitted effect of over 50% in size
Chain of Estrogen receptor (Homo sapiens) (P03372 whole entry, looked up): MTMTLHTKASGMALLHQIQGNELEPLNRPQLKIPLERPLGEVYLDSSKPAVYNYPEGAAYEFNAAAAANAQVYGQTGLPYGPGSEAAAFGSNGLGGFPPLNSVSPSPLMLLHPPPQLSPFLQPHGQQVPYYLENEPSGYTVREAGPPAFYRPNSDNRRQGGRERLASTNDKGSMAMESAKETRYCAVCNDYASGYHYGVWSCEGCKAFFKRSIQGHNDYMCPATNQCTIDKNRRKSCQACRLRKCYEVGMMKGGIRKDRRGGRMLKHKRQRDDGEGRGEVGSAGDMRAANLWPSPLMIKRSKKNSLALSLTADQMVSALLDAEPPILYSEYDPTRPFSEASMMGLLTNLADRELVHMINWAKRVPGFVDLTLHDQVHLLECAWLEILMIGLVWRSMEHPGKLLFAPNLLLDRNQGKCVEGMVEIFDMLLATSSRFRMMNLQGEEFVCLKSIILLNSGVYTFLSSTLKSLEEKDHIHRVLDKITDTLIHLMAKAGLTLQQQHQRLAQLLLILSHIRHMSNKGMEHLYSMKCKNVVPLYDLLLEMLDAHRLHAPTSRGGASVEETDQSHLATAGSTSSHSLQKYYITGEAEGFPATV
In short: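 VM7Luc4E2 cells (endogenous full-length ER-alpha, 4×ERE-luciferase), kept 5 days in phenol red-free, charcoal-stripped FBS medium; 4,000 cells/well. Compounds added with 0.1 nM (final) 17beta-estradiol, 22 hr at 37C; luminescence read with ONE-Glo after 30 min.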

[8] = qHTS assay to identify small molecule HDAC inhibitors (AID 1259364); also: top concentration of the series differs between compounds; nearly all actives have a fitted effect of over 45% in size
In short: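 Wild-type HCT-116 cells, plated overnight at 37 C, exposed to compounds 2 hr at 37 C; luminogenic HDAC-Glo substrate then added 30 min at room temperature. Luminescence reports relative endogenous class I/II HDAC activity.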

[9] = qHTS assay to identify small molecule HDAC inhibitors - cell viability counter screen (AID 1259365); also: series mostly up to about 92 µM; nearly all actives have a fitted effect of over 50% in size
In short: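 Measured quantity is CellTiter-Glo luminescence from wild-type HCT-116 cells after compound incubation of 2hr at 37C, 5% CO2; reagent developed 30min at room temperature.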

[10] = qHTS assay to identify small molecule agonists of the sonic hedgehog signaling (Shh) pathway - cell viability counter screen (AID 1259366); also: nearly all actives have a fitted effect of over 50% in size
In short: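 In quantitative high-throughput format, 3T3 Gli1-Luc cells were exposed to compounds for 24hr and multiplexed for viability using CellTiter-Fluor, incubated 1hr at 37C before the fluorescence read.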

[11] = qHTS assay to identify small molecule antagonists of the sonic hedgehog signaling (Shh) pathway - cell viability counter screen (AID 1259367); also: nearly all actives have a fitted effect of over 55% in size
In short: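 Cells: 3T3 Gli1-Luc, 2,000/well, 4 hr pre-incubation. Compounds in DMSO, then conditioned medium. Incubation 24 hr, 37C, 5% CO2. CellTiter-Fluor at 23 hr, 1 hr, fluorescence.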

[12] = qHTS assay to identify small molecule agonists of the sonic hedgehog signaling (Shh) pathway (AID 1259368; calls by dose curve;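 also: NIH/3T3-derived 3T3Gli1-Luc cells carrying a stable Gli1-driven firefly luciferase reporter; series mostly up to about 92 µM; nearly all actives have a fitted effect of over 15% in size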)
In short: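 NIH/3T3-derived 3T3Gli1-Luc cells with stably integrated Gli1-driven firefly luciferase, 2,000 cells/well, compounds added after 4 hr. Incubated 24 hr at 37C, 5% CO2; luminescence read after 30 min with luciferase reagent at room temperature.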

[13] = qHTS assay to identify small molecule antagonists of the sonic hedgehog signaling (Shh) pathway (AID 1259369; calls by dose curve; also: nearly all actives have a fitted effect of over 45% in size)
In short: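 NIH/3T3-derived Gli1-Luc reporter cells plated 4 h, dosed with compound, then stimulated with conditioned medium for 24 h at 37 C. Firefly luciferase luminescence read after 30 min with detection reagent at room temperature.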

[14] = target: Estrogen receptor beta (Homo sapiens) (UniProt Q92731); assay: qHTS assay to identify small molecule agonists of the estrogen receptor beta (ER-beta) signaling pathway (AID 1259377; active = well fitted activation curve with a large enough effect in the signal ratio in the repeat runs, not every such curve was filed as active; the % refers to the signal ratio)
Chain of Estrogen receptor beta (Homo sapiens) (Q92731 whole entry, looked up): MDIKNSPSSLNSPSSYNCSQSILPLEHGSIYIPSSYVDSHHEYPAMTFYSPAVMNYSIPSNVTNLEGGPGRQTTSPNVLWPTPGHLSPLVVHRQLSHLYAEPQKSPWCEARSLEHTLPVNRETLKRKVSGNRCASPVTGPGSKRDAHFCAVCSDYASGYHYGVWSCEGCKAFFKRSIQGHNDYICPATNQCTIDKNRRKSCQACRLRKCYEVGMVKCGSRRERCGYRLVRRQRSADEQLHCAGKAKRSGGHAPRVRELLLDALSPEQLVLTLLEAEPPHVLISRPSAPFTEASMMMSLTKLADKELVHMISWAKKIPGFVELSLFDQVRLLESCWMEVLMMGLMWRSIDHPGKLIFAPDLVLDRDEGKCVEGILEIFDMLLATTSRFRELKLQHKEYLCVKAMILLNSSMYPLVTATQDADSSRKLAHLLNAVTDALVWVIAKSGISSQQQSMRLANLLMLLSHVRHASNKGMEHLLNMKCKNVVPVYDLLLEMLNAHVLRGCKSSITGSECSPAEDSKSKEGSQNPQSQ
In short: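 Reporter cells (HEK293T, ER-beta-UAS-bla) receive compounds or DMSO after a 6 hr pre-incubation. They then incubate 16 hr at 37C/5% CO2, and fluorescence from LiveBLAzer B/G substrate is measured after 2 hours at room temperature.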

[15] = target: Estrogen receptor beta (Homo sapiens) (UniProt Q92731); assay: qHTS assay to identify small molecule antagonists of the estrogen receptor beta (ER-beta) signaling pathway (AID 1259378; active = well fitted inhibition curve with a large enough effect in the signal ratio in the repeat runs, not every such curve was filed as active; the % refers to the signal ratio)
In short: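 Antagonist mode: compounds added to beta-lactamase reporter HEK293T ER-beta-UAS cells stimulated with E2 (1nM final), 16 hr at 37C. LiveBLAzer B/G FRET substrate, 2 hours room temperature, fluorescence read-out.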

[16] = qHTS assay to identify small molecule agonists of the androgen receptor (AR) signaling pathway in the presence of an antagonist - cell viability counter screen (AID 1259379);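 also: MDA-kb2 human breast cancer cells carrying an MMTV luciferase reporter; series mostly up to about 92 µM; nearly all actives have a fitted effect of over 25% in size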
In short: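 MDA-kb2 cells (MMTV-luciferase, AR/GR), 3,000/well, 5 h attachment, then 3.0 µM nilutamide (final) and compounds at 15 concentrations. Viability by CellTiter-Fluor fluorescence after 16 h at 37 °C, 0% CO2, in the reporter wells.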

[17] = qHTS assay to identify small molecule agonists of the estrogen receptor beta (ER-beta) signaling pathway - cell viability counter screen (AID 1259380); also: nearly all actives have a fitted effect of over 30% in size
In short: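 ER-beta-UAS-bla HEK293T cells in medium with 2% charcoal-stripped FBS, pre-incubated 6 hr, then treated 16 hr at 37C. Cytotoxicity read in the same wells by CellTiter-Glo luminescence after 30 min at room temperature.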

[18] = qHTS RealTime-Glo MT Cell Viability Assay in HEK293 cells - 8 hour (AID 1224887)
In short: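 600 cells/well were plated with the nonlytic NanoLuc/prosubstrate reagent, pre-incubated 5 h, then given 23 nL of compound in DMSO. Incubation at 37 C for 40 h, with luminescence from viable-cell-reduced substrate read repeatedly from 0 h.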

[19] = target: Androgen receptor (Homo sapiens) (UniProt P10275); assay: qHTS assay to identify small molecule antagonists of the androgen receptor (AR) signaling pathway using the MDA cell line in the presence of 0.5 nM R1881 (AID 1259243); also: nearly all actives have a fitted effect of over 50% in size
Chain of Androgen receptor (Homo sapiens) (P10275 whole entry, looked up): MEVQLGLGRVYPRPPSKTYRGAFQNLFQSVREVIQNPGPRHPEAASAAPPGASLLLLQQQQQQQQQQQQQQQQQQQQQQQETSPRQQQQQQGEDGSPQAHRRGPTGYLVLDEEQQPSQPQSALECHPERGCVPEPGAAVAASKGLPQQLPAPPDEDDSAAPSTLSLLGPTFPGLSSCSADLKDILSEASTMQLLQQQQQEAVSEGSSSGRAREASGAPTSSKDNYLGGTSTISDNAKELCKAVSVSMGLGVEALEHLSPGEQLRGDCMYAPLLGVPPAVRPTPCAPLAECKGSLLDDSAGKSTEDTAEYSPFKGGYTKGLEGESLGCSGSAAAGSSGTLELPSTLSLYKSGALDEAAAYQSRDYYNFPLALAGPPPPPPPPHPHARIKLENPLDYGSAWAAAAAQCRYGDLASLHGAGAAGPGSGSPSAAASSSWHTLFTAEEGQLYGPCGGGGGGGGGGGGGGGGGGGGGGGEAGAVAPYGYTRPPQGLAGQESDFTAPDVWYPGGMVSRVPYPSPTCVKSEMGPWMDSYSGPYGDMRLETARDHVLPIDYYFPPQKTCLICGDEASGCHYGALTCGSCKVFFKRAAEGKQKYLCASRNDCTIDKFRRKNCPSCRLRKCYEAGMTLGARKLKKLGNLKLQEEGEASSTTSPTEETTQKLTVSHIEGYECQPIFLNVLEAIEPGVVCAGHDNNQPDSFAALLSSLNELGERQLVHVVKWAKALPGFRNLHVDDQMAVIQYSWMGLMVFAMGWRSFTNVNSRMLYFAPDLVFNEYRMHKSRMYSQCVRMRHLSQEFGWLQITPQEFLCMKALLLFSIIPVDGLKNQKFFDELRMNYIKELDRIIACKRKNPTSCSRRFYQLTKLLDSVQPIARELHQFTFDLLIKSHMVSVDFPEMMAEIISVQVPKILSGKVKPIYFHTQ
In short: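 MDA-kb2 cells (MMTV-luciferase, responsive to AR and GR) at 3,000/well, rested 5 h at 37C, 0% CO2, then given compounds plus 0.5 nM R1881 (final) for 16 hr. Luciferase read with ONE-Glo after 30 min at room temperature.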

[20] = qHTS assay to identify small molecule phospholipidosis (PLD) inducers (AID 1259344; active = well fitted curve in the direction sought with a large enough effect; an effect the other way counts as inactive or inconclusive)
In short: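 Phospholipidosis is scored by imaging LipidTOX-stained pits in HepG2 cells exposed to compound for 24 h at 37 C; pit counts and integrated intensities per well and per cell serve as outputs.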
% is scaled to controls: 0 for no effect and ±100 for the full control effect.

CC(=O)C1C(=O)C=C(C)OC1=O (stereo not drawn)
inactive: Potency [1] | Potency [2] | Potency [3] | Potency [4] | outcome [5] | outcome [6] | outcome [7] | Potency [8] | outcome [9] | outcome [10] | outcome [11] | outcome [12] | Potency [13] | Potency [14] | Potency [15] | outcome [16] | outcome [17]

O=Cc1ccccc1Cl
inactive: Potency [1] | Potency [18] | Potency [3] | Potency [4] | outcome [6] | Potency [8] | outcome [9] | outcome [10] | outcome [11] | outcome [12] | Potency [13] | Potency [14] | Potency [15] | outcome [16] | outcome [17]

O=[N+]([O-])c1c(Cl)cc(Cl)cc1Cl
inactive: Potency [1] | Potency [18] | Potency [3] | outcome [5] | outcome [6] | Potency [8] | outcome [9] | outcome [10] | outcome [11] | outcome [12] | Potency [13] | Potency [14] | Potency [15] | outcome [16] | outcome [17]

N[C@@H](CSCCCO)C(=O)O
inactive: activity change, negative = cytotoxicity [1] 2.46% [at 15.8 µM] | activity change [2] 3.31% [at 15.8 µM, stronger effect = higher value] | activity change, negative = cytotoxicity [3] -0.41% [at 15.8 µM] | cytotoxicity increase [4] -14.5% [at 15.8 µM] | activity change, negative = cytotoxicity [5] -2.4% [at 19 µM] | viability change, negative = cytotoxic [6] 2.53% [at 19 µM] | activity, negative = inhibition [19] -8.92% [at 19 µM] | activity change, negative = inhibition [7] -4.57% [at 19 µM] | outcome [20] | activity change, negative = inhibition [8] -2.63% [at 19 µM] | activity change, negative = cytotoxicity [9] -0.57% [at 19 µM] | viability change, negative = cytotoxic [10] -0.254% [at 19 µM] | viability change, negative = cytotoxic [11] 1.48% [at 19 µM] | activity change [12] 0.782% [at 18.9 µM] | activation [14] -2.61% [at 19 µM] | activity change, negative = cytotoxicity [16] -1.46% [at 19 µM] | activity change, negative = cytotoxicity [17] 7.76% [at 19 µM]

N#Cc1cscn1
inactive: Potency [1] | Potency [2] | Potency [3] | Potency [4] | outcome [5] | outcome [6] | Potency [8] | outcome [10] | outcome [11] | outcome [12] | Potency [13] | outcome [16] | outcome [17]

CC1=NN(c2ccc(S(=O)(=O)O)cc2)C(=O)C1
inactive: Potency [1] | Potency [18] | Potency [3] | outcome [5] | outcome [6] | Potency [8] | outcome [10] | outcome [11] | outcome [12] | Potency [13] | outcome [16] | outcome [17]

CC(C)[C@H]1CC[C@H](C)C[C@@H]1O
inactive: Potency [1] | Potency [18] | Potency [4] | outcome [5] | outcome [6] | Potency [19] | Potency [8] | outcome [9] | outcome [11] | outcome [12] | outcome [16] | outcome [17]

C[C@]12CCC(=O)C=C1CC[C@H]1[C@@H]3CC[C@](O)(C(=O)CO)[C@@]3(C)C[C@H](O)[C@@]12F
active: Potency [3] 2.13 µM
inactive: Potency [1] | Potency [18] | Potency [4] | outcome [6] | outcome [7] | outcome [20] | Potency [8] | outcome [11] | outcome [12] | Potency [13] | Potency [14] | Potency [15] | outcome [16] | outcome [17]

CC(C)Cn1cnc2c1c(=O)n(C)c(=O)n2C
inactive: Potency [1] | Potency [18] | Potency [3] | Potency [4] | outcome [6] | outcome [7] | outcome [20] | Potency [8] | outcome [9] | outcome [10] | outcome [11] | outcome [12] | Potency [13] | Potency [15] | outcome [16]

COc1cc2c(cc1OC)C(=O)C(CC1CCN(Cc3ccccc3)CC1)C2 (stereo not drawn)
active: Potency [1] 21.3 µM
inactive: Potency [2] | Potency [3] | Potency [4] | outcome [5] | outcome [6] | Potency [19] | outcome [7] | outcome [20] | Potency [8] | outcome [9] | outcome [11] | Potency [14] | outcome [16] | outcome [17]

Cc1cccc(Cl)c1
inactive: Potency [1] | Potency [18] | Potency [3] | outcome [5] | outcome [9] | outcome [10] | outcome [11] | Potency [13] | Potency [14] | outcome [16] | outcome [17]

Nc1nc(-c2ccccc2)c(Br)c(=O)[nH]1
inactive: Potency [1] | Potency [18] | outcome [5] | outcome [6] | Potency [19] | outcome [7] | outcome [20] | Potency [8] | outcome [9] | outcome [11] | Potency [13] | outcome [16] | outcome [17]

COCCc1ccccn1
inactive: Potency [1] | Potency [2] | Potency [3] | Potency [4] | outcome [5] | outcome [6] | Potency [19] | outcome [7] | Potency [8] | outcome [9] | outcome [11] | outcome [12] | Potency [13] | outcome [16] | outcome [17]

CO[Si](CCCn1c(=O)n(CCC[Si](OC)(OC)OC)c(=O)n(CCC[Si](OC)(OC)OC)c1=O)(OC)OC
inactive: Potency [1] | Potency [2] | Potency [3] | Potency [4] | outcome [5] | outcome [6] | Potency [8] | outcome [9] | outcome [10] | outcome [11] | outcome [12] | Potency [13] | outcome [16] | outcome [17]

O=NN(CCCl)C(=O)NC1CCCCC1
inactive: Potency [1] | Potency [18] | outcome [5] | outcome [6] | outcome [20] | Potency [8] | outcome [9] | outcome [10] | outcome [11] | outcome [12] | Potency [13] | Potency [15] | outcome [16] | outcome [17]

CN(C)CCCCl
inactive: Potency [1] | Potency [2] | Potency [3] | Potency [4] | outcome [5] | outcome [6] | outcome [7] | Potency [8] | outcome [9] | outcome [10] | outcome [11] | outcome [12] | Potency [13] | outcome [16] | outcome [17]
